KCNQ2 enhance – potentiators of rat KCNQ2 potassium channel. B-score at 10 µM. AID 2239, 2010. Potassium voltage-gated channel subfamily KQT member 2 (Rattus norvegicus), O88943. 310,000 compounds, 0.54% hits. CHO-K1 KCNQ2, FluxOR thallium flux fluorescence; active compounds read high;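 active = fluorescence ratio B-score at least 3 SD of library B-scores, with initial fluorescence B-score within 3 of them, cut at about 5.3 in these data; same plate scores as AID 2156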;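 note: B-score of peak minus minimum over baseline fluorescence ratio after K+ and Tl+ stimulus; positive B-score means potentiation of KCNQ2 with more thallium influx and brighter signal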
Target sequence (O88943 whole entry, looked up): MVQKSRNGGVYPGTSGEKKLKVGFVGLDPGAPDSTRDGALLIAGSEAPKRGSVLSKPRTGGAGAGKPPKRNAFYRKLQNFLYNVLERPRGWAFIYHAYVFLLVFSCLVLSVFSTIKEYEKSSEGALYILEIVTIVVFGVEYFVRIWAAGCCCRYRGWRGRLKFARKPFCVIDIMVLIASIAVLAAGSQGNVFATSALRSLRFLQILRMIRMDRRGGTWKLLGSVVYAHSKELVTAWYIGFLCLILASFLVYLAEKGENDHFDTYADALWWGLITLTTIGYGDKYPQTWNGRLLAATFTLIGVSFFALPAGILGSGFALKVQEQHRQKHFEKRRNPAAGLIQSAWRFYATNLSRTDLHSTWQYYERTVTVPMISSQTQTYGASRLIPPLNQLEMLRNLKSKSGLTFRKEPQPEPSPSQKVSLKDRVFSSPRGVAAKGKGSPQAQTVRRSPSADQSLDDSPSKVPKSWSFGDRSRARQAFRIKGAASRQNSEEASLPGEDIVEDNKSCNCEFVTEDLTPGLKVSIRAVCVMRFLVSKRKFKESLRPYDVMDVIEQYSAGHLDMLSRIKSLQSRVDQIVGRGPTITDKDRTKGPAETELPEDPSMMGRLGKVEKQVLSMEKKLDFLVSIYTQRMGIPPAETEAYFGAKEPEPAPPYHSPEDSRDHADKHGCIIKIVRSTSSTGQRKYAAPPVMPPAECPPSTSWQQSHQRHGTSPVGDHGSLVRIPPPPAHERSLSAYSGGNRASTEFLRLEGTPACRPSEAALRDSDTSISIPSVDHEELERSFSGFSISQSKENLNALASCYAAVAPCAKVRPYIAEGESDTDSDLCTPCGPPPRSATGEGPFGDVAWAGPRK
KCNQ2 block – rat KCNQ2 potassium channel inhibitors, primary screen, cell-based, CHO-K1, FluxOR thallium flux, B-score. B-score at 10 µM. AID 2156, 2009. Potassium voltage-gated channel subfamily KQT member 2 (Rattus norvegicus), O88943. 20 min; active compounds read low. 310,000 compounds, 1.1% hits;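 active = fluorescence ratio B-score at most minus 3 library SDs, with starting brightness B-score within 2 library SDs, cut at about -5.5 in these data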
KCNQ2 block conf – rat KCNQ2 potassium channel inhibitors, confirmation, cell-based, thallium flux; shares compounds with KCNQ2 block; KCNQ2-expressing cells, inhibition; active compounds read low; activity change, negative = inhibition, % at 10 µM; 1,000 compounds, 57% hits
KCNQ1 spec – human KCNQ1 channel inhibition, counter-screen for KCNQ2 inhibitor project, cell-based, FluxOR thallium flux | shares compounds with KCNQ2 block | activity change, negative = inhibition, % at 10 µM | 1,000 compounds, 15% hits | KCNQ1-expressing cells, FluxOR thallium flux fluorescence; active compounds read low | AID 493026, 2011;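 active = activity change at least 3 SD of negative controls below their mean in both duplicate wells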;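 note: CHO cells stably transfected with KCNQ1 and depolarized by potassium stimulus; peak minus minimum fluorescence over baseline after thallium addition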
CHO Tl ctr – thallium flux change in parental CHO cells, counter-screen for KCNQ2 inhibitor project; shares compounds with KCNQ2 block; active compounds read low; activity change, % at 10 µM; 1,000 compounds, 14% hits; AID 493029, 2011
KCNQ2 patch conf – rat KCNQ2 channel inhibitors, confirmation, cell-based, automated patch clamp, single concentration; KCNQ2-expressing cells, automated patch clamp current; shares compounds with KCNQ2 block; 550 compounds, 49% hits; calls only at 10 µM
Of the large screens only hits and unclear results are named; the others gave an inactive call (follow-up assays come after a bar, where shown). Rows were chosen to be rich in hits. Some 1.6% of all compounds tested hit in one or more screens of this group. Unless noted, the rule behind the calls is not given here.

FC(F)(F)c1cccc(Oc2nc(-c3ccccc3)nnc2C(F)(F)F)c1	none (no result: KCNQ2 enhance)
Cc1ccn2c(/C=N/OCc3cccc(F)c3)c(-c3ccc(Cl)cc3)nc2c1	KCNQ2 block -7.8 | KCNQ2 block conf -18% | KCNQ1 spec inactive | CHO Tl ctr inactive | KCNQ2 patch conf inactive
CCCCNC(=O)CNC(=S)N(Cc1ccc(C)cc1)Cc1ccco1	none
CC1=NN(C(=O)COc2ccccc2)C(O)(c2ccccc2)C1 (stereo not drawn)	none
CCOC(=O)c1sc(NC(=O)c2cc(-c3ccccc3C)nc3ccccc23)c(C#N)c1C	KCNQ2 block -8.98 | KCNQ2 block conf -40.0% | KCNQ1 spec -35.5% | CHO Tl ctr -26.0% | KCNQ2 patch conf inactive
Cc1nn(C)c(C(=O)Sc2cccc(Cl)c2)c1[N+](=O)[O-]	KCNQ2 block -9.7 | KCNQ2 block conf -47% | KCNQ1 spec -50% | CHO Tl ctr -34% | KCNQ2 patch conf inactive
CN(C)CCNC(=O)/C(=C/c1ccc(-c2ccc(Cl)cc2Cl)o1)NC(=O)c1ccccc1	KCNQ2 block -9.5 | KCNQ2 block conf -39% | KCNQ1 spec -35% | CHO Tl ctr -33%
Cc1onc(-c2ccccc2)c1C(=O)OCC(=O)N1CCN(c2ccccc2)CC1	none
COc1ccc(/C=C(/NC(=O)c2ccccc2OC)C(=O)Nc2ccc(C(=O)O)cc2)cc1	none (no result: KCNQ2 enhance)
Cc1ccc(-c2cc(C(=O)N3CCCc4ccccc43)c3ccccc3n2)cc1	KCNQ2 block -6.86 | KCNQ2 block conf inactive | KCNQ1 spec inactive | CHO Tl ctr inactive
Cc1cccc(Nc2nc(N)nc(CN3CCN(C)CC3)n2)c1	none
Cc1ccc(-c2nnc(SCC(=O)Nc3ccccc3N3CCOCC3)o2)cc1	none (no result: KCNQ2 enhance)
CCC1CCC(C(=O)NC(C(=O)NCCCN2CCCCC2C)C(C)C)CC1 (stereo not drawn)	none
CCOC(=O)N1CCN(C(=O)c2cc(COc3cccc(C(F)(F)F)c3)on2)CC1	none
Cc1ccc(SCC(=O)N2c3ccccc3Sc3ccccc32)cc1	KCNQ2 block -6.61 | KCNQ2 block conf inactive | KCNQ1 spec inactive | CHO Tl ctr inactive
O=C(OCc1csc(-c2ccccc2)n1)c1ccccc1O	none (no result: KCNQ2 enhance)
OCC1(CCc2ccccc2)CCCN(CCCc2ccccc2)C1 (stereo not drawn)	KCNQ2 block -6.6 | KCNQ2 block conf -36% | KCNQ1 spec -34% | CHO Tl ctr -26% | KCNQ2 patch conf inactive
CCOC(=O)c1c(N2C(=O)Nc3ccccc3N2O)n[nH]c1-c1cccc(Cl)c1	KCNQ2 enhance 10
CCn1nc(C)c(Br)c1C(=O)Sc1ccccc1Cl	none (no result: KCNQ2 enhance)
COc1ccc(C(C(=O)NC2CCCC2)N(Cc2cccnc2)C(=O)c2snc(C(N)=O)c2N)cc1 (stereo not drawn)	none
CCCCN(C)CC(O)Cn1cc(/C=C/C(=O)c2ccc(C)cc2)c2ccccc21 (stereo not drawn)	KCNQ2 block -9.7 | KCNQ2 block conf inactive | KCNQ1 spec inactive | CHO Tl ctr inactive
CC1=NN(C(=O)CSCc2ccccc2)C(O)(c2ccc(Cl)cc2)C1 (stereo not drawn)	none (no result: KCNQ2 enhance)
CCCC1=C(C(=O)OCC)C(c2ccncc2)n2ncnc2N1 (stereo not drawn)	none
O=C(COc1ccccc1)NCC(c1ccco1)N1CCN(c2ccccc2)CC1 (stereo not drawn)	none (no result: KCNQ2 enhance)
O=c1cc(CSc2nnc(COc3ccccc3Cl)o2)nc2sccn12	none
Cc1c(N=Cc2cccs2)c(=O)n(-c2ccccc2)n1C	none (no result: KCNQ2 enhance)
OCCN1CCN(CC(O)COc2ccc(Cl)cc2)CC1 (stereo not drawn)	none
CCOC(=O)c1cnc(-n2nc(C)cc2C)nc1NC	none
COc1ccc(C(=O)Nn2c(C)nc3ccccc3c2=O)cc1OC	none (no result: KCNQ2 enhance)
Fc1ccc(C(c2ccc(F)cc2)N2CCN(C/C=C/c3ccccc3)CC2)cc1	KCNQ2 block -8.6 | KCNQ2 block conf inactive | KCNQ1 spec inactive | CHO Tl ctr inactive
O=C(O)CCCNC(=O)OCc1ccccc1	none (no result: KCNQ2 enhance)
CN(C)S(=O)(=O)Nc1cc(F)cc(F)c1	none (no result: KCNQ2 enhance)
CCN1/C(=C/C=C/c2sc3ccccc3[n+]2CC)Sc2ccccc21	KCNQ2 block -6.9 | KCNQ2 block conf inactive | KCNQ1 spec inactive | CHO Tl ctr inactive
COc1ccc(/C=N/N2CCN(c3ccccc3OC)CC2)cc1OC	none
CC1CCN(CC(=O)Nc2nc(-c3ccccc3)cs2)CC1	KCNQ2 block -7.3 | KCNQ2 block conf inactive | KCNQ1 spec inactive | CHO Tl ctr inactive
CN(C)/C=C(\C#N)S(=O)(=O)c1ccc(Cl)cc1	KCNQ2 block -6.76
O=C(N/N=C/c1cccs1)c1cnccn1	none (no result: KCNQ2 enhance)
C=CCSc1nc2c(c(C3CC=CCC3)c1C#N)CCC2 (stereo not drawn)	KCNQ2 block -12 | KCNQ2 block conf -32% | KCNQ1 spec -31% | CHO Tl ctr -22% | KCNQ2 patch conf inactive
Cc1ccccc1C1NC(=O)Cc2ccccc21 (stereo not drawn)	none
C(=N\Nc1nc(N2CCCCC2)nc(N2CCCCC2)n1)/c1c[nH]c2ccccc12	KCNQ2 block -9.3 | KCNQ2 block conf -36% | KCNQ1 spec inactive | CHO Tl ctr inactive | KCNQ2 patch conf active
Cn1cc(CNC(=O)CC2C(=O)NCCN2CC(C)(C)C)cn1 (stereo not drawn)	none (no result: KCNQ2 enhance)
Cc1coc2c1C(=O)C(=O)c1c-2ccc2c1CCCC2(C)C	none (no result: KCNQ2 enhance)
COCc1ccc(CN2CCCC(C(=O)Nc3ccccc3-c3ccc(OC)cc3)C2)o1 (stereo not drawn)	none
O=C(/C=C/Nc1ccc(Nc2ccccc2)cc1)c1cccs1	KCNQ2 block -7.3 | KCNQ2 block conf inactive | KCNQ1 spec inactive | CHO Tl ctr inactive
Cc1cc(CN2CCOCC2)c(O)c(C2(C)CCCCC2)c1	KCNQ2 block -7.2 | KCNQ2 block conf -19% | KCNQ1 spec inactive | CHO Tl ctr inactive | KCNQ2 patch conf inactive
O=C(CSc1nc(C2CC2)nc2c1cnn2-c1ccccc1)Nc1c[nH]c(=O)[nH]c1=O	none
COc1ccc2c(C)cc3n[nH]c(=S)n3c2c1	none (no result: KCNQ2 enhance)
N/C(=N\OC(=O)CCC1CCCCC1)c1ccc([N+](=O)[O-])cc1	none
O=C(COc1ccccc1Cl)Nc1ccc(N2CCN(C(=O)c3ccccc3)CC2)cc1	none (no result: KCNQ2 enhance)
